High-throughput results: PubChem BioAssay, Bradner/Qi Labs at DFCI
The entries come from a sample that favours hits as a whole.
CBX7 inh: blocks human CBX7 binding to H3K27me3 peptide; AlphaScreen His6-CBX7 / biotin-H3K27me3 peptide binding; active compounds read low; normalised signal (fraction of DMSO) (test concentration not listed); actives 1.1% (n = 66,000); in the data active = normalised signal below about 0.5
Target sequence (O95931 whole entry, looked up): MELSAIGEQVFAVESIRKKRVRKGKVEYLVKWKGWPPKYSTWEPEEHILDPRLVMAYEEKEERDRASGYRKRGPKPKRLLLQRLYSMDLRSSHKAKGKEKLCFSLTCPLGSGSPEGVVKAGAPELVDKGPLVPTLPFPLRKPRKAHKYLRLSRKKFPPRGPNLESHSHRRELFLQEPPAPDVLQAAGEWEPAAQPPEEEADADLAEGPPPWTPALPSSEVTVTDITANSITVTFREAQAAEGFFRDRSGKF
Large screens that a line does not name were inactive; ! = not active in a repeat.

CCN(C(=O)Cc1c(C(=O)O)[nH]c2ccc(Cl)cc12)c1ccccc1	none
Cc1cccc(C)c1Nc1c(-c2ccccn2)nc2ncccn12	CBX7 inh 0.011
C=CCN(CC=C)S(=O)(=O)c1ccc(C(=O)Nc2nnc(C3CC3)o2)cc1	CBX7 inh 0.00398
O=C(Nc1nc(-c2ccccn2)cs1)c1ccc(S(=O)(=O)N2CCOCC2)cc1	CBX7 inh 0
CCOC(=O)c1cnc2c(C)cccc2c1Nc1ccc(N(C)C)cc1	CBX7 inh 0.25
CN(C)C(=O)N1CCCC(C(=O)NCc2ccc(F)cc2)C1 (centres undefined)	none
CCOC(=O)c1cnc2c(C(F)(F)F)cccc2c1Nc1ccc(NC(C)=O)cc1	none
N#CCCN(CCC#N)S(=O)(=O)c1ccc(C(=O)Nc2nnc(C3CC3)o2)cc1	CBX7 inh 0.00211
CCOC(=O)c1c(NC(=O)NS(=O)(=O)c2ccccc2Cl)sc2c1CCCC2	none
CNCC(=O)Nc1c2c(nc3c1CCC3)CCCC2	CBX7 inh 0.49
C=CCN(CC=C)S(=O)(=O)c1ccc(C(=O)Nc2nnc(-c3ccc(Cl)s3)o2)cc1	CBX7 inh 0.366
CCc1ccccc1NC(=O)c1c(Oc2ccc(F)cc2)nc(C)c(Cl)c1C	none
CCOc1ccccc1C(=O)Nc1cc(Cl)ccc1C	none
Cc1cccc(Cn2cnc3cc(C)c(C)cc32)c1	none
CCOC(=O)c1cnc2ccc(C)cc2c1Nc1cccc(C)c1	none
N#Cc1nc(COc2ccc(Cl)cc2)oc1N1CCOCC1	none
Clc1ccc2nc(-c3ccccn3)c(Nc3ccc4c(c3)OCO4)n2c1	none
CCN(CC)S(=O)(=O)c1ccc(C(=O)Nc2nnc(-c3cccs3)o2)cc1	none
Cc1ccccc1Nc1c(-c2ccc(Cl)cc2)nc2cccc(C)n12	none
CCOc1ccc(NC(=O)[C@H](CCS(C)(=O)=O)N2Cc3ccccc3C2=O)cc1	none
Cc1cccc2sc(NC(=O)C3CCN(S(=O)(=O)c4cnc[nH]4)CC3)nc12	none
CCCCN(C)CCNC(=O)c1ccc2c(c1)NC(=O)C(CC(C)C)N2 (centres undefined)	none
COc1ccc(-c2cc3ccccc3n2CC(O)CN2CCCCCC2)cc1 (centres undefined)	none
COCCNC(=O)c1nn(C)c(=O)c2ccccc12	none
c1ccc(Nc2c(-c3ccc(N4CCOCC4)cc3)nc3ccccn23)cc1	none
Cc1c(C(=O)NCc2ccccc2Cl)oc2ccc(S(=O)(=O)N3CCOCC3)cc12	none
O=C(CNC1CCCCC1)Nc1c2c(nc3c1CCC3)CCC2	none
Cc1[nH]c2ccc(OCc3ccccc3)cc2c1CCNC(=O)COc1ccc(F)cc1F	none
CN(Cc1ccccc1)S(=O)(=O)c1ccc(C(=O)Nc2nnc(C3CC3)o2)cc1	none
O=C(Nc1ccc(Cl)cc1)Nc1ccc(Nc2ccccc2)cc1	none
COCc1cc(=O)[nH]c(Nc2nc3ccccc3o2)n1	CBX7 inh 0.117
O=C1c2[nH]nc(-c3ccccc3)c2C(c2ccccc2)N1c1ccccc1 (centres undefined)	none
O=c1cc(-c2ccccc2)nc(Nc2nc3ccccc3o2)[nH]1	none
Cc1cc(=O)nc2sc(N3CCC(C(=O)O)CC3)nn12	none
COCc1cc(=O)[nH]c(Nc2nc(C)c3ccccc3n2)n1	none
COc1ccc(NC(=O)c2cc3c(n(-c4ccc(Cl)cc4)c2=O)CC(C)(C)CC3=O)cc1	none
COc1ccc(C(=O)NC(C)C(c2cccs2)N2CCN(c3ccccc3OC)CC2)cc1 (centres undefined)	none
OC(CC#CCN(Cc1ccccc1)Cc1ccccc1)(c1ccccc1)C1CCCC1 (centres undefined)	none
C=CCN(C(=O)c1cc2c(s1)-c1ccccc1OC2)c1ccccc1	none
Fc1cccc(Nc2nc3nonc3nc2Nc2cccc(F)c2)c1	none
COc1ccccc1OCc1nc(C#N)c(N(C)C)o1	none
CC(C)CCNC(=O)c1ccc2c(c1)N(Cc1ccccc1)C(=O)c1ccccc1S2=O (centres undefined)	none
Cc1ccc2c(c1)c1c(n2CC(O)CN2CCCCC2C)CCCC1 (centres undefined)	none
O=C(CNC(=O)Cn1ccc2ccccc2c1=O)NCc1ccc(F)cc1	none
CCCC(=O)NCCc1nc2ccccc2n1Cc1ccccc1	none
COc1cccc(-c2nc(CSCC(=O)NCc3ccc(C)cc3)c(C)o2)c1	none
Cc1c(C(=O)Nc2c(F)cccc2F)sc2ncn(CC(=O)N3CCCCC3C)c(=O)c12 (centres undefined)	none
CCOC(=O)c1sc(NC(=O)COc2ccc(CC)cc2)nc1C	none
COCC(=O)NC1(c2nnnn2-c2cccc(Cl)c2)CCCCC1	none
COc1ccccc1N1C(=O)CC(c2cn(C)c3ccccc23)C1=O (centres undefined)	none
COCCN(CCOC)S(=O)(=O)c1ccc(C(=O)Nc2nc(-c3cc(C)ccc3C)cs2)cc1	none
N#Cc1nc(COc2ccccc2F)oc1N1CCCC1	none
Cc1ccc(-c2n[nH]c3c2C(c2ccc4c(c2)OCO4)N(c2ccc(F)cc2)C3=O)cc1 (centres undefined)	none
Cc1nc(C)c(-c2csc(Nc3cccc(C(=O)O)c3)n2)s1	none
O=C(O)c1ccc(OCC(O)Cn2c(Cc3ccccc3)nc3ccccc32)cc1 (centres undefined)	none
Cc1ccc(C23CC4CC(C2)CC(c2csc(NC(=O)c5ccc(F)cc5)n2)(C4)C3)cc1	none
COc1nnc(-c2ccc(N3CCOCC3)c(NC(=O)COc3ccccc3)c2)c2ccccc12	none
Cc1ccccc1Nc1c(-c2ccc(N(C)C)cc2)nc2cccc(C)n12	CBX7 inh 0.46
CC1CCCCN1S(=O)(=O)c1ccc2[nH]c(=O)cc(C(=O)NCCCN3CCCCC3)c2c1 (centres undefined)	none
Cc1ccc(Nc2c(-c3ccc(C)cc3)nc3ccccn23)cc1	none
CN(Cc1ccccc1)c1oc(COc2ccc(F)cc2)nc1C#N	CBX7 inh 0.44
COc1ccc(CCNc2oc(COc3ccc(Cl)cc3)nc2C#N)cc1	none
Cc1ccc(Nc2c(-c3ccccc3)nc3ccccn23)cc1	none
CCOC(=O)N1CCC(Nc2c(NCc3ccccc3)c(=O)c2=O)CC1	none
Cc1ccc(CN2C(=O)CCC2C(=O)NCCCN2CCCCC2)cc1 (centres undefined)	none
Cc1cc(C)n(-c2ccc(Cl)cc2)c(=O)c1C(=O)O	none
Cc1noc(C)c1S(=O)(=O)N1CCCC(C(=O)NCc2ccc(Cl)cc2)C1 (centres undefined)	none
O=C(c1n[nH]c(=O)c2ccccc12)N1CCN(c2ccccn2)CC1	none
c1ccc(C(Sc2nnc(-c3ccco3)o2)c2ccccc2)cc1	none
CCCCN(CC)S(=O)(=O)c1ccc(C(=O)Nc2nc(-c3ccccn3)cs2)cc1	CBX7 inh 0.48
COc1ccc(Cl)cc1Nc1nc(-c2c(C)nc3sccn23)cs1	none
O=C(CSc1nnc(-c2cccc(Cl)c2)o1)N1CCCCC1	none
CN1CCN(c2oc(COc3ccc(F)cc3)nc2C#N)CC1	none
OC(CN1CCCCC1)Cn1c2ccccc2c2ccccc21 (centres undefined)	none
CCCCOC(=O)c1ccc(NC(=O)c2cnc3ccccn3c2=O)cc1	none
CCOC(=O)c1cnc2c(C)cc(Cl)cc2c1Nc1ccc(N(C)C)cc1	none
Clc1ccc(Nc2c(-c3ccccn3)nc3cnccn23)cc1	none
Cc1nnc(CSc2nnc3n(N)cnn23)o1	none
CC(C)c1ccc(NC(=O)C(c2ccc3c(c2)OCO3)N2CCc3ccccc32)cc1 (centres undefined)	none
Cc1ccc(NC(=O)Nc2ccc(Cl)cc2)nc1	none
c1cc2c(cc1Nc1nc3nonc3nc1Nc1ccc3c(c1)OCO3)OCO2	CBX7 inh 0.37
CN(Cc1ccccc1)c1oc(COc2ccc(Cl)cc2)nc1C#N	CBX7 inh 0.48
Cc1ccc(C)c(NC(=O)C(=O)NCc2ccccc2)c1	none
c1ccc(-c2nc3ccccn3c2Nc2ccc3c(c2)OCCO3)nc1	CBX7 inh 0.073
Cn1c(C(=O)N2CCN(c3ccccn3)CC2)cc2sccc21	none
CCOC(=O)c1cnc2c(C(F)(F)F)cccc2c1Nc1ccc(N(C)C)cc1	CBX7 inh 0.16
